High-throughput results (PubChem BioAssay)
C8 TRAIL sens: sensitizes caspase-8 expressing cells to TRAIL; NB7+C8 cells + TRAIL, ATPlite viability luminescence; inhibition (viability loss, TRAIL sensitization), % at 10 µM; hit rate 1% among 360,000;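 active = compounds causing at least 50% loss of cell viability in the single-dose screen, relative to plate controls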
TROY NFkB inh: TROY signaling inhibition. Q293 LMP1-TROYcd NF-kB luciferase reporter, 4 h. inhibition, % at 10 µM. hit rate 0.98% among 360,000. AID 1347056;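 active = compounds whose plate-normalised and pattern-corrected inhibition of the luciferase reporter signal at the single screening dose is 50% or more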
HSP90 inh: blocks HSP90-mediated luciferase refolding in reticulocyte lysate | Rabbit reticulocyte lysate, luciferase refolding luminescence, 3 h | inhibition, % at 5.6 µM | hit rate 0.91% among 290,000 | AID 1789;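 active = inhibition above the screen-wide mean plus 3 SD, computed separately per campaign, cut at about 16% in these data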;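 note: 0% = DMSO wells and 100% = 60 µM geldanamycin wells; inhibitors lower the luminescence because luciferase stays unfolded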
PPC-1+TRAIL kill: PPC-1 cancer cell killing with TRAIL present; PPC-1 cells + TRAIL, ATPLite viability luminescence; cell killing (% activity), % at 4 µM or 5 µM; hit rate 0.41% among 220,000; AID 1443;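 active = cell killing above 50% in the first pass at 4 µM, then a duplicate retest at 5 µM averaging 50% or more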;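 note: plate controls were cells with TRAIL plus DMSO for no effect and medium-only wells lacking cells for full effect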
TWEAK Fn14 block: inhibitors of TWEAK-Fn14 interaction signaling | inhibition, % at 10 µM | hit rate 2% among 360,000 | TWEAK-stimulated Fn14 reporter cells, luciferase luminescence, 8 h; in the data active = inhibition above about 50%
Platelet DG rel: platelet dense granule release activity. human platelet-rich plasma, SFLLRN dense granule ATP release, luminescence. inhibition, %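 (compounds screened at 7.5 µM in platelet-rich plasma)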. hit rate 0.22% among 300,000. AID 1663;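 active = mean replicate score, as percent of positive control, at or above 50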
An asterisk follows results filed as active. Rows were chosen to be rich in hits. Some 3.5% of all compounds tested hit in one or more screens of this group.

What do the screens show for `CC(C)N1C[C@@]23C=C[C@@H](O2)C(C(=O)OCc2ccccc2)[C@H]3C1=O` (stereo not given in full)?
C8 TRAIL sens: -17; TROY NFkB inh: 2; HSP90 inh: -1; PPC-1+TRAIL kill: 5; TWEAK Fn14 block: 16; Platelet DG rel: 56*

How did CCN1CCN(c2cc(C)c3cc(NC(=O)CCC(=O)Nc4ccc(OC)cc4OC)ccc3n2)CC1 do in these assays?
C8 TRAIL sens: 5; TROY NFkB inh: -11; HSP90 inh: 0; TWEAK Fn14 block: 4; Platelet DG rel: 8

What do the screens show for `COc1ccc(N(Cc2cc(=O)[nH]c3ccccc23)C(=O)CCl)cc1`?
C8 TRAIL sens: 96*; TROY NFkB inh: 9; HSP90 inh: -2; TWEAK Fn14 block: 41; Platelet DG rel: -2

What do the screens show for `O=C(c1ccccc1O)N1N=C(c2ccccc2)CC1(O)C(F)(F)F` (stereo not given)?
C8 TRAIL sens: 9; TROY NFkB inh: 9; HSP90 inh: -2; PPC-1+TRAIL kill: -4; TWEAK Fn14 block: -30; Platelet DG rel: 1

How did O=C(O)COCC(=O)NCc1csc2ccccc12 do in these assays?
C8 TRAIL sens: -2; TROY NFkB inh: -23; HSP90 inh: 9; PPC-1+TRAIL kill: 10; TWEAK Fn14 block: -11; Platelet DG rel: -1

Results for Cc1ccc(-c2csc3ncnc(SCC(=O)O)c23)cc1 ?
C8 TRAIL sens: -3; TROY NFkB inh: 7; HSP90 inh: 2; PPC-1+TRAIL kill: 9; TWEAK Fn14 block: 9; Platelet DG rel: 4

Results for c1cncc(Cc2cc3ccccc3[nH]2)c1 ?
C8 TRAIL sens: 8; TROY NFkB inh: -17; HSP90 inh: -1; PPC-1+TRAIL kill: -1; TWEAK Fn14 block: 12; Platelet DG rel: 14

What do the screens show for `N=c1oc2cc(O)ccc2cc1C(=O)Nc1ccc(Cl)cc1`?
C8 TRAIL sens: 49*; TROY NFkB inh: -3; HSP90 inh: 3; TWEAK Fn14 block: 15; Platelet DG rel: -5

Results for CC(C)C[C@@H](CNCC(=O)[C@H](C)NC(=O)c1[nH]cnc1C(=O)N[C@@H](C)CN)NC(=O)c1nc[nH]c1C(=O)N[C@@H](C)C(=O)O ?
C8 TRAIL sens: 6; TROY NFkB inh: 9; TWEAK Fn14 block: 17

Results for CCOc1ccc(CN(C)CC(=O)Nc2cc(C)c(C)cc2[N+](=O)[O-])cc1 ?
C8 TRAIL sens: -17; TROY NFkB inh: 67*; HSP90 inh: 3; PPC-1+TRAIL kill: 32; TWEAK Fn14 block: 44; Platelet DG rel: 2

How did NC(=S)N/N=C\c1c2ccccc2cc2ccccc12 do in these assays?
C8 TRAIL sens: -4; TROY NFkB inh: -19; HSP90 inh: 3; PPC-1+TRAIL kill: 61*; TWEAK Fn14 block: -21

Results for O=C(Nc1ccc(F)cc1)c1cc2ccccc2o1 ?
C8 TRAIL sens: 27; TROY NFkB inh: -57; HSP90 inh: 2; TWEAK Fn14 block: -7; Platelet DG rel: 11

How did Cc1cccc(C)c1OCC(O)CN1CCC(CN2C(=O)c3cccc4cccc(c34)C2=O)CC1 (stereo not given) do in these assays?
C8 TRAIL sens: 20; TROY NFkB inh: 22; HSP90 inh: -2; PPC-1+TRAIL kill: 31; TWEAK Fn14 block: 62*; Platelet DG rel: -1

What do the screens show for `COc1ccc(C2=CSC3=NCCN23)cc1F`?
C8 TRAIL sens: 5; TROY NFkB inh: 54*; HSP90 inh: 4; PPC-1+TRAIL kill: -1; TWEAK Fn14 block: -6; Platelet DG rel: -4

Results for COc1cccc(/C=C/C(=O)Nc2ccc3nc4n(c(=O)c3c2)CCCC4)c1OC ?
C8 TRAIL sens: 8; TROY NFkB inh: 7; HSP90 inh: 3; PPC-1+TRAIL kill: 10; TWEAK Fn14 block: -33; Platelet DG rel: 4

How did O=C(Nc1nnc(C2CC2)s1)c1ccc(Cl)c(S(=O)(=O)N2CCc3ccccc3C2)c1 do in these assays?
C8 TRAIL sens: 22; TROY NFkB inh: 56*; HSP90 inh: -2; PPC-1+TRAIL kill: 11; TWEAK Fn14 block: 50; Platelet DG rel: -14

What do the screens show for `Cc1cc(NC(=O)CSCC(=O)Nc2ccccc2N2CCCCC2)no1`?
C8 TRAIL sens: 26; TROY NFkB inh: 16; TWEAK Fn14 block: -11; Platelet DG rel: 50*

What do the screens show for `CCCOC(=O)c1ccc(NC(=O)/C=C/c2cccs2)cc1`?
C8 TRAIL sens: -4; TROY NFkB inh: 56*; HSP90 inh: -6; PPC-1+TRAIL kill: -5; TWEAK Fn14 block: 32; Platelet DG rel: -1

What do the screens show for `Cc1ccc(C)c(S(=O)(=O)N2CCN(C(=O)c3cc(-c4cccs4)nn3-c3ccccc3)CC2)c1`?
C8 TRAIL sens: 10; TROY NFkB inh: 33; TWEAK Fn14 block: 64*; Platelet DG rel: 1

What do the screens show for `CCCCn1c(SCn2nnc3ccccc3c2=O)nc2cc(S(N)(=O)=O)ccc21`?
C8 TRAIL sens: -12; TROY NFkB inh: 12; HSP90 inh: -3; PPC-1+TRAIL kill: 8; TWEAK Fn14 block: -5; Platelet DG rel: -6

Results for Cc1ccc(NC(=O)CNC(=O)c2cccs2)nc1 ?
C8 TRAIL sens: 9; TROY NFkB inh: -3; TWEAK Fn14 block: -5; Platelet DG rel: -6

How did CCc1nc(N)nc(N)c1-c1ccc(Cl)c([N+](=O)[O-])c1 do in these assays?
C8 TRAIL sens: 80*; TROY NFkB inh: 10; TWEAK Fn14 block: 2

What do the screens show for `CCOc1ccc(NC(=O)/C(C#N)=C/c2cn(CC(=O)O)c3ccccc23)cc1`?
C8 TRAIL sens: -5; TROY NFkB inh: -3; HSP90 inh: -2; TWEAK Fn14 block: 92*; Platelet DG rel: 0

How did CC(C)c1cc(C(=O)N2CCCC(Nc3ccc(F)cc3)C2)nc(N)n1 (stereo not given) do in these assays?
C8 TRAIL sens: 21; TROY NFkB inh: 3; HSP90 inh: -5; TWEAK Fn14 block: 11; Platelet DG rel: -8

Results for O=C(OCc1nnc(-c2ccc(Cl)cc2)o1)C12CC3CC(CC(O)(C3)C1)C2 ?
C8 TRAIL sens: 6; TROY NFkB inh: 67*; HSP90 inh: 13; PPC-1+TRAIL kill: 16; TWEAK Fn14 block: 48; Platelet DG rel: 6

How did CNC(=O)NC(=O)C(C)OC(=O)CCCSc1nc2ccccc2s1 (stereo not given) do in these assays?
C8 TRAIL sens: 0; TROY NFkB inh: 31; HSP90 inh: 5; PPC-1+TRAIL kill: -8; TWEAK Fn14 block: 55*; Platelet DG rel: 20

How did CCN(C(=O)COC(=O)CNS(=O)(=O)c1ccc(C)cc1)C1CCS(=O)(=O)C1 (stereo not given) do in these assays?
C8 TRAIL sens: 1; TROY NFkB inh: 1; TWEAK Fn14 block: -1

Results for O=C(NCc1ccccn1)C1(C(F)(F)F)C/C(=C\CCO)CCCO1 (stereo not given) ?
C8 TRAIL sens: -1; TROY NFkB inh: -1; TWEAK Fn14 block: 6; Platelet DG rel: -1

How did COc1ccc(CN(C)C(=O)c2ccc(OCC(=O)Nc3cccc(C(F)(F)F)c3)c(OC)c2)cc1 do in these assays?
C8 TRAIL sens: 31; TROY NFkB inh: 30; TWEAK Fn14 block: 52*
